A number with no mark means an inactive call. Inconclusive results are not listed. Activity calls are given as the source filed them. Unless noted, the call rests on the fitted dose curve; in most records, active means well fitted curve in the direction sought with a large enough effect in the repeat runs; inconclusive means weak or mixed curves; inactive means no such curve, though single readings can be large; an effect the other way counts as inactive or inconclusive.

Assay [1] is described as follows: qHTS RealTime-Glo MT Cell Viability Assay in HEK293 cells - 0 hour (AID 1224880). Further: nearly all actives have a fitted effect of over 45% in size. Further: potency means the concentration at half of the fitted maximal effect. Summed up:
(§1)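 HEK293 + NanoLuc + prosubstrate, 600 cells/well; 5 h, 37 C/5% CO2; compound 23 nL in DMSO by pintool; 37 C; luminescence read at 0, 8, 16, 24, 32 and 40 h time points.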
(In general: Quantitative high-throughput screening tests each substance at several concentrations.)

Assay [2] is described as follows: A CellTox Green Cytotoxicity Assay to monitor cytotoxicity in HEK293 cells - 32 hour (AID 1224881). Further: nearly all actives have a fitted effect of over 40% in size. The essentials: (§2)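 Tox21 screen in HEK293: membrane-impermeant cyanine dye fluoresces on binding dead-cell DNA; compound pinned 5 h post-seeding, plates held at 37 C, signal read repeatedly through 40 h.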
A short description of assay [3]: A CellTox Green Cytotoxicity Assay to monitor cytotoxicity in HepG2 cells - 0 hour (AID 1224882). Further: nearly all actives have a fitted effect of over 35% in size. Summed up: (§3)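 Measurements at 0, 8, 16, 24, 32 and 40 h of treatment captured CellTox Green fluorescence in HepG2 cells that had been co-plated with reagent and preincubated 5 h at 37 C/5% CO2.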
A short description of assay [4]: A CellTox Green Cytotoxicity Assay to monitor cytotoxicity in HEK293 cells - 8 hour (AID 1224884). Further: nearly all actives have a fitted effect of over 35% in size. Summed up:
as §2

A short description of assay [5]: qHTS RealTime-Glo MT Cell Viability Assay in HepG2 cells - 16 hour (AID 1224885). Further: nearly all actives have a fitted effect of over 50% in size. The essentials: (§4)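 Real-time, nonlytic viability: 600 HepG2 cells/well mixed with NanoLuc enzyme plus prosubstrate; 5 h settle, compound (DMSO) added by pintool; luminescence monitored over 40 h at 37 C.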
Assay [6] is described as follows: qHTS RealTime-Glo MT Cell Viability Assay in HEK293 cells - 24 hour (AID 1224886). Further: top concentration of the series differs between compounds; nearly all actives have a fitted effect of over 50% in size. The essentials:
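Cells + reagent dispensed (600 cells/well, HEK293) → 5 h at 37 C/5% CO2 → 23 nL compound in DMSO pinned → 40 h at 37 C → luminescence read at 0, 8, 16, 24, 32, 40 h.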

The nature of assay [7]: qHTS RealTime-Glo MT Cell Viability Assay in HEK293 cells - 8 hour (AID 1224887). Further: top concentration of the series differs between compounds; nearly all actives have a fitted effect of over 50% in size. The essentials:
as §1

Assay [8] in a line: A CellTox Green Cytotoxicity Assay to monitor cytotoxicity in HEK293 cells - 16 hour (AID 1224888). Further: nearly all actives have a fitted effect of over 35% in size. The essentials:
as §2

Assay [9] in a line: qHTS RealTime-Glo MT Cell Viability Assay in HepG2 cells - 0 hour (AID 1224889). Further: nearly all actives have a fitted effect of over 50% in size. Further: potency means the concentration at half of the fitted maximal effect. The essentials: as §4
A short description of assay [10]: A CellTox Green Cytotoxicity Assay to monitor cytotoxicity in HepG2 cells - 8 hour (AID 1224890). Further: nearly all actives have a fitted effect of over 45% in size. The essentials: as §3
Assay [11] can be described thus: qHTS assay to identify small molecule antagonists of the estrogen receptor alpha (ER-alpha) signaling pathway using the BG1 cell line in the presence of 0.1 nM 17-beta-estradiol - cell viability counter screen (AID 1259241). Further: nearly all actives have a fitted effect of over 40% in size. Summed up: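 VM7Luc4E2 cells (endogenous ER-alpha, 4×ERE-luciferase), hormone-starved 5 days in charcoal-stripped FBS, were treated with compounds plus 0.1 nM 17beta-estradiol for 22 hr at 37C; viability read in same wells as CellTiter-Fluor live-cell protease fluorescence.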

Assay [12] is described as follows: qHTS assay to identify small molecule antagonists of the androgen receptor (AR) signaling pathway using the MDA cell line in the presence of 0.5 nM R1881 - cell viability counter screen (AID 1259242). Further: nearly all actives have a fitted effect of over 45% in size. The essentials: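 Concentration-response screen of compounds for toxicity in MDA-kb2 reporter cells: 16 hr at 37C with 0.5 nM R1881, endpoint live-cell protease fluorescence measured in the reporter wells.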

For assay [13], the target named is Androgen receptor (Homo sapiens) (UniProt P10275). As to the kind of experiment: qHTS assay to identify small molecule antagonists of the androgen receptor (AR) signaling pathway using the MDA cell line in the presence of 0.5 nM R1881 (AID 1259243). Further: nearly all actives have a fitted effect of over 50% in size. Summed up: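 With R1881 held at 0.5 nM (final), compound effects on MMTV-luciferase expression in MDA-kb2 cells were scored by luminescence after a 16 hr, 37C incubation.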

Assay [14] deals with Estrogen receptor (Homo sapiens) (UniProt P03372). As to the kind of experiment: qHTS assay to identify small molecule antagonists of the estrogen receptor alpha (ER-alpha) signaling pathway using the BG1 cell line in the presence of 0.1 nM 17-beta-estradiol (AID 1259244). Further: nearly all actives have a fitted effect of over 50% in size. The essentials: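 Compounds were tested against 0.1 nM (final) 17beta-estradiol in VM7Luc4E2 cells, which express full-length ER-alpha and an ERE-luciferase reporter; luminescence was recorded following 22 h exposure.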

Assay [15] in a line: qHTS assay to identify small molecule HDAC inhibitors (AID 1259364). Further: potency means the concentration at half of the fitted maximal effect.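 Further: wild-type HCT-116 cells with endogenous class I/II HDAC activity; nearly all actives have a fitted effect of over 45% in size.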 The essentials:
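Screening used wild-type human colon HCT-116 cells incubated overnight, dosed with compounds for 2 hours, and assayed with a homogeneous luminogenic HDAC I/II reagent for 30 minutes at room temperature.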

Assay [16] can be described thus: qHTS assay to identify small molecule HDAC inhibitors - cell viability counter screen (AID 1259365). The essentials: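 Wild-type HCT-116 cells were seeded at 1,500 per well, incubated overnight at 37 C, then exposed to compounds in DMSO for 2hr. Viability was read by CellTiter-Glo luminescence after 30min at room temperature.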
Assay [17] is described as follows: qHTS assay to identify small molecule agonists of the sonic hedgehog signaling (Shh) pathway - cell viability counter screen (AID 1259366). Further: nearly all actives have a fitted effect of over 50% in size. The essentials: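 NIH/3T3-derived 3T3 Gli1-Luc cells (stable Gli1-responsive firefly luciferase reporter) were seeded, rested 4 hr at 37 C/5% CO2, then exposed to compounds in DMSO for 24 hr; viability was read by CellTiter-Fluor fluorescence in the same wells.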

Assay [18] in a line: A CellTox Green Cytotoxicity Assay to monitor cytotoxicity in HepG2 cells - 32 hour (AID 1224883). Further: nearly all actives have a fitted effect of over 50% in size. Further: potency means the concentration at half of the fitted maximal effect. The essentials: as §3
A short description of assay [19]: qHTS assay to identify small molecule phospholipidosis (PLD) inducers (AID 1259344; active means well fitted curve in the direction sought with a large enough effect; an effect the other way counts as inactive or inconclusive). Summed up:
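After 4 h attachment on collagen I, HepG2 cells were dosed with compound alongside LipidTOX Red, kept 24 h at 37 C, fixed, and imaged for lamellar phospholipid pits.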

A short description of assay [20]: qHTS assay to identify small molecule antagonists of the sonic hedgehog signaling (Shh) pathway - cell viability counter screen (AID 1259367). Further: nearly all actives have a fitted effect of over 55% in size. Summed up: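 Conditioned medium drove Shh signaling in 3T3 Gli1-Luc cells exposed to compounds at 37C and 5% CO2. Viability was determined from CellTiter-Fluor fluorescence, with reagent incubated 1 hr after 23 hr of treatment.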

Estrogen receptor (Homo sapiens), sequence (P03372 whole entry, looked up): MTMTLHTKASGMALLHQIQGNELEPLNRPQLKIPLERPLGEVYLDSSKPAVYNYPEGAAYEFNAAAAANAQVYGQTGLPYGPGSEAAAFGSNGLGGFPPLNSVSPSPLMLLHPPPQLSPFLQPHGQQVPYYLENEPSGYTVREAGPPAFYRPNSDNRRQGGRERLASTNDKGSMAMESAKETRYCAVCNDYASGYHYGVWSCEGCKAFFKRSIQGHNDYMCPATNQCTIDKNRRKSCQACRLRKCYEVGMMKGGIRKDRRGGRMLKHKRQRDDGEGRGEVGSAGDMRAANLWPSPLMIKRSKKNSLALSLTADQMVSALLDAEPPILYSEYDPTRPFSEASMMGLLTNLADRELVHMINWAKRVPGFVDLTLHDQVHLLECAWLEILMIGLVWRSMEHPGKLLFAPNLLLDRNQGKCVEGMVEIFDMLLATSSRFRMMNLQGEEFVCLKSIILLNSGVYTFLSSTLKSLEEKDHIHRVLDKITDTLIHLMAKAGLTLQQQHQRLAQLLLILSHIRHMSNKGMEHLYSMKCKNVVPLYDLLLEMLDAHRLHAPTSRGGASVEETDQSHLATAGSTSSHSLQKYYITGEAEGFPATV
Androgen receptor (Homo sapiens), sequence (P10275 whole entry, looked up): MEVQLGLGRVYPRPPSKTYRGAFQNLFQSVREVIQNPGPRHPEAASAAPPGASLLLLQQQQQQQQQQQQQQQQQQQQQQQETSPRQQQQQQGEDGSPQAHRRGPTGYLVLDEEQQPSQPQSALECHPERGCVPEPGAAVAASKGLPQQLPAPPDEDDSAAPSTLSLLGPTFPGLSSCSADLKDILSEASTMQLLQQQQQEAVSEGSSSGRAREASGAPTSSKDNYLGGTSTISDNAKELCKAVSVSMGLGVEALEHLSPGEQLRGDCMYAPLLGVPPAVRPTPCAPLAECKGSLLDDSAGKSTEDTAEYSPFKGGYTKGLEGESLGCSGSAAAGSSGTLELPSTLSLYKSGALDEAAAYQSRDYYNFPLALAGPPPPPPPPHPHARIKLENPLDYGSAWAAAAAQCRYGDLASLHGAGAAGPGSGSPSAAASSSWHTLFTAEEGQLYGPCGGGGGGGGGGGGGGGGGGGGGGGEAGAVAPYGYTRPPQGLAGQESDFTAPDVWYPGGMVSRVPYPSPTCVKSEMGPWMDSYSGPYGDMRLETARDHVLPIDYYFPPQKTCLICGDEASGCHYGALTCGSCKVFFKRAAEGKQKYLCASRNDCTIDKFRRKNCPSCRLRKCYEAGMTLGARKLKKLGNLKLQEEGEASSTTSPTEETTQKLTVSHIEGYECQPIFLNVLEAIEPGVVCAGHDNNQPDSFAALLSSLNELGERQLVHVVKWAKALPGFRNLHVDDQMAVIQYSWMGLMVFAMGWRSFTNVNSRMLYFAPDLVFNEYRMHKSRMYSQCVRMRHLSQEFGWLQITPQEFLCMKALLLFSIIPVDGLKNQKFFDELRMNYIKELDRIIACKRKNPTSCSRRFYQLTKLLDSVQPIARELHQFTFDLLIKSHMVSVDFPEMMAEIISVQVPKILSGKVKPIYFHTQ

Consider `O=C(O)C(=O)Cc1ccccc1`, for which the Potency result in assay [1], in [2], in assay [4], in assay [6], in assay [7] and in assay [9] was “inactive” each time. Further, the Potency entry in assay [11], in assay [13], in assay [14], in assay [15] and in [17] was “inactive” each time. Further, the result in [3], in [5], in assay [8], in [10], in assay [12] and in assay [16] was inactive.
For the molecule `CC1COc2ccccc2N1` (configuration not stated), the Potency entry in assay [1], in assay [2], in [18], in assay [7], in assay [9] and in assay [11] was “inactive” each time. In addition, the Potency entry in assay [15] and in assay [17] was “inactive” in each case. The outcome in assay [3], in assay [5], in assay [8], in [10], in [12] and in assay [16] was inactive.
Turning to `COc1cc(C(=S)N2CCOCC2)cc(OC)c1OC`, the Potency result in [1], in assay [2], in assay [18], in [6], in assay [7] and in [9] was “inactive” in each case. Further, the Potency entry in assay [11], in assay [14], in assay [15], in [17] and in assay [20] was “inactive” throughout. Moreover, the molecule was classed as inactive in assay [3], in [5], in assay [8], in assay [10], in assay [12] and in assay [19]. Moreover, in [16], the outcome was inactive.
As for `CCOCCOC(=O)/C=C/c1ccc(OC)cc1`, the Potency entry in assay [1], in assay [2], in [18], in [6], in assay [7] and in assay [9] was “inactive” each time. Further, the Potency entry in assay [11], in assay [14], in assay [17] and in assay [20] was “inactive” each time. For the same molecule, the result in assay [3], in assay [5], in assay [8], in [10], in assay [12] and in assay [16] was inactive. In addition, the Potency in [15] was 11900 nM (active).
With `c1ccc2c(c1)ccc1c3ccccc3ccc21`, the Potency entry in assay [1], in assay [2], in [18], in assay [6], in assay [7] and in assay [9] was “inactive” in each case. Besides, the Potency result in assay [11], in assay [17] and in [20] was “inactive” throughout. In addition, the outcome in assay [3], in assay [5], in [8], in assay [10] and in assay [16] was inactive.
For `Cc1cc(NC(=O)C2=C(O)c3ccccc3S(=O)(=O)N2C)no1`, the Potency entry in assay [1], in assay [2], in [18], in assay [4], in assay [6] and in [7] was “inactive” throughout. The Potency entry in assay [11], in assay [15], in [17] and in assay [20] was “inactive” in each case. Further, the outcome in assay [3], in assay [5], in [8], in assay [10], in [12] and in assay [19] was inactive. The call in [16] was inactive.
On to `O=C1c2ccccc2C(=O)c2cc(S(=O)(=O)O)ccc21`, for which the Potency result in assay [1], in assay [2], in assay [18], in assay [4], in [9] and in assay [11] was “inactive” each time. Also, the Potency result in assay [14], in assay [17] and in [20] was “inactive” throughout. In addition, the call in [3], in assay [5], in assay [8], in assay [10], in assay [12] and in assay [16] was inactive. Besides, in assay [15], the Potency is 2440 nM (active).
Turning to `COc1ccc(S(=O)(=O)N2c3ccc(Cl)cc3[C@@](O)(c3ccccc3Cl)[C@H]2C(=O)N2CCC[C@@H]2C(N)=O)cc1OC`, the Potency result in assay [1], in [2], in assay [18], in assay [4], in assay [9] and in [11] was “inactive” throughout. Also, the Potency result in [14], in [15], in assay [17] and in assay [20] was “inactive” in each case. Further, the call in assay [3], in assay [5], in assay [8], in [10], in assay [12] and in assay [19] was inactive. For the same molecule, the molecule was called inactive in [16].
For the molecule `Cc1ccccc1N=O`, the Potency entry in assay [1], in assay [2], in assay [18], in assay [6], in assay [7] and in assay [9] was “inactive” in each case. The Potency result in [11], in assay [15] and in assay [17] was “inactive” throughout. In addition, the outcome in assay [3], in assay [5], in [8], in assay [10], in [12] and in assay [16] was inactive.
As to `OCCN(CCO)c1cccc(Cl)c1`, the Potency entry in [1], in assay [2], in [18], in assay [6], in assay [7] and in [9] was “inactive” each time. Besides, the Potency entry in assay [11], in assay [13], in assay [15], in assay [17] and in assay [20] was “inactive” each time. Moreover, the outcome in assay [3], in [5], in assay [8], in assay [10] and in assay [16] was inactive.
As to `Cc1ccccc1C(=O)Nc1ccc(C(=O)N2CCCC(N(C)C)c3ccccc32)cc1` (configuration not stated), the Potency result in [1], in assay [2], in assay [4], in assay [7], in [9] and in assay [11] was “inactive” throughout. The Potency entry in assay [14] and in assay [15] was “inactive” throughout. Moreover, the molecule was called inactive in [3], in [5], in assay [8], in assay [10], in assay [12] and in assay [16]. The Potency in assay [18] was 7560 nM (active).
`COCCOC(=O)C1=C(C)NC(C)=C(C(=O)OC(C)C)C1c1cccc([N+](=O)[O-])c1` (configuration not stated): the Potency in assay [1] was 2390 nM (active); in [9], 601 nM (active). The Potency entry in [2], in [18], in assay [4], in assay [11], in [14] and in assay [15] was “inactive” in each case. Further, the Potency entry in assay [17] and in assay [20] was “inactive” throughout. In addition, the outcome in [3], in [8], in [10], in [12], in assay [19] and in assay [16] was inactive.
For the molecule `COP(=O)(OC)OC(c1ccc(Cl)cc1)P(=O)(OC)OC` (configuration not stated), the Potency entry in assay [1], in [2], in assay [18], in [6], in assay [7] and in assay [9] was “inactive” in each case. Moreover, the Potency result in assay [11], in [14], in assay [15], in assay [17] and in assay [20] was “inactive” throughout. For the same molecule, the molecule was classed as inactive in assay [3], in [5], in assay [8], in assay [10], in assay [12] and in [19]. Besides, the outcome in [16] was inactive.
`CCn1ccc(NS(=O)(=O)c2ccc(N)cc2)nc1=O`: the Potency entry in assay [1], in assay [2], in [18], in assay [4], in assay [6] and in assay [7] was “inactive” each time. The Potency result in assay [9], in [11], in [14], in [15], in [17] and in [20] was “inactive” throughout. The call in [3], in assay [5], in [10], in assay [12] and in assay [16] was inactive.
